For 23 compounds, Potency and outcome results are on record in PubChem BioAssay (Tox21).

Test [1] is described as follows: qHTS assay to identify small molecule agonists of the vitamin D receptor (VDR) signaling pathway - cell viability counter screen (AID 743224). Further: nearly all actives have a fitted effect of over 50% in size. Further: potency means the concentration at half of the fitted maximal effect. In short, it runs like this:
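VDR-bla cell line, quantitative HTS format; 16 h compound incubation (37C, 5% CO2); ATP-based CellTiter-Glo luminescence measured in the reporter assay wells.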

Test [2] can be described thus: qHTS assay to identify small molecule agonists of the NFkB signaling pathway (AID 1159509; active means well fitted curve in the direction sought with a large enough effect in the signal ratio in the repeat runs, not every such curve was filed as active; the % refers to the signal ratio; further: series mostly up to about 61 µM). In short, it runs like this: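 NFkB-bla ME-180 cells with a beta-lactamase reporter under an NF-kB response element were plated overnight, treated with compounds in DMSO for 5 hr at 37 C, then loaded with FRET substrate for 1.5 hr at room temperature.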
Test [3] can be described thus: qHTS assay to identify small molecule agonists of the endoplasmic reticulum stress response signaling pathway (AID 1159516; active means well fitted activation curve with a large enough effect in the signal ratio in the repeat runs, not every such curve was filed as active; the % refers to the signal ratio). In short, it runs like this:
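ER stress element reporter (bla) in HeLa. 1,500 cells/well, overnight attachment; 5 hr compound; 2 hr RT substrate; dual-emission fluorescence.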

Test [4] is described as follows: qHTS assay to identify small molecule agonists of the endoplasmic reticulum stress response signaling pathway - cell viability counter screen (AID 1159517; calls by dose curve;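 further: HeLa cells carrying an ER stress response element beta-lactamase reporter; series mostly up to about 61 µM; nearly all actives have a fitted effect of over 50% in size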). In short, it runs like this:
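Counter-screen wells were identical to the reporter wells. Cells were plated at 1,500 per well and dosed for 5 hr, then read for luminescence 30 min after CellTiter-Glo addition.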

Test [5] in a line: qHTS assay to identify small molecule antagonists of the retinoid-related orphan receptor gamma (ROR-gamma) signaling pathway - cell viability counter screen (AID 1159520). Further: nearly all actives have a fitted effect of over 50% in size. Further: potency means the concentration at half of the fitted maximal effect. In short, it runs like this: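 Tet-on ROR gamma CHO cells were given compounds for 2 hr, then doxycycline hyclate at 1 uM final, and incubated 16 hr at 37 C. Viability was measured as ATP content by CellTiter-Glo luminescence.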

The target in test [6] is Nuclear receptor ROR-gamma (Homo sapiens) (UniProt P51449). Description: qHTS assay to identify small molecule antagonists of the retinoid-related orphan receptor gamma (ROR-gamma) signaling pathway (AID 1159521; further: nearly all actives have a fitted effect of over 50% in size; further: potency means the concentration at half of the fitted maximal effect). In short, it runs like this: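 Tet-on RORγ CHO cells carrying a ROR response element–luciferase reporter were pretreated with compounds for 2 h, then induced with 1 uM (final) doxycycline hyclate for 16 h at 37 C. Antagonism was read as decreased ONE-Glo luminescence.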

The nature of test [7]: qHTS assay to identify small molecule agonists of the AP-1 signaling pathway - cell viability counter screen (AID 1159525; calls by dose curve; further: nearly all actives have a fitted effect of over 55% in size). In short, it runs like this:
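AP-1-bla ME-180 cells in Opti-MEM with 0.5% dialyzed FBS, compound exposure 5 h at 37 C in 15-point titration. Viability read in the same wells as ATP content by CellTiter-Glo luminescence, normalised to tetra-n-octylammonium bromide and DMSO controls.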

Test [8] can be described thus: qHTS assay to identify small molecule agonists of the AP-1 signaling pathway (AID 1159526; calls by dose curve).
A short description of test [9]: qHTS assay to identify small molecule antagonists of the vitamin D receptor (VDR) signaling pathway - cell viability counter screen (AID 743225). Further: nearly all actives have a fitted effect of over 50% in size. Further: potency means the concentration at half of the fitted maximal effect. The essentials:
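VDR-bla HEK 293T cells, 4 h pre-incubation at 37C, then compound plus 1-alpha,25-dihydroxyvitamin D3 (3 nM final) for 16 h. After the beta-lactamase FRET read, CellTiter-Glo was added to the same wells; luminescence after 30 min at room temperature.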

Test [10] in a line: qHTS assay to identify small molecule agonists of the NFkB signaling pathway - cell viability counter screen (AID 1159515; calls by dose curve; further: nearly all actives have a fitted effect of over 55% in size; further: potency means the concentration at half of the fitted maximal effect). The essentials:
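Viability in NFkB-bla ME-180 cells was measured by CellTiter-Glo luminescence, 30 min room temperature, in wells already treated 5 hr with compounds and read for reporter FRET.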

Records with an inconclusive call do not appear. The source made the active and inactive calls. Unless noted, the call rests on the fitted dose curve; in most records, active means well fitted curve in the direction sought with a large enough effect in the repeat runs; inconclusive means weak or mixed curves; inactive means no such curve, though single readings can be large; an effect the other way counts as inactive or inconclusive.

`CCOC(=O)CBr`: the Potency result in test [1], in test [4], in test [5], in [6] and in test [7] was “inactive” in each case. Also, the outcome in test [2], in test [3] and in test [8] was inactive.

On to `CN(C)c1ccc(N(C)C)cc1`, for which the Potency entry in test [9], in test [10], in [5], in test [6] and in test [7] was “inactive” each time. For the same compound, the outcome in [2] was inactive.

On to `C/C(=C\c1ccccc1)[N+](=O)[O-]`, for which the Potency in test [1] was 24.5 µM (active); in test [10], 54.9 µM (active); in test [5], 27.3 µM (active); in [6], 19.3 µM (active). The result in test [2] was inactive. For the same compound, the Potency result in [7] was “inactive”.

For `CCOP(O)OCC`, the Potency result in [1], in [9], in test [4], in test [5], in [6] and in test [7] was “inactive” each time. The result in test [2], in [3] and in test [8] was inactive.

Turning to `O=C(O)COc1ccc(Cl)cc1`, the Potency entry in test [1], in test [10], in [5] and in test [7] was “inactive” each time. Besides, the outcome in [2] and in test [8] was inactive.

In the case of `Clc1cccc(SC2CCNCC2)n1`, the Potency entry in test [1], in [4], in [5], in [6] and in test [7] was “inactive” each time. Moreover, the result in [2], in test [3] and in [8] was inactive.

Turning to `c1ccoc1`, the Potency entry in test [1], in test [9], in [4], in [5], in [6] and in test [7] was “inactive” each time. For the same compound, the outcome in test [2], in test [3] and in test [8] was inactive.

On to `O=C1c2ccccc2C(=O)C1C(=O)C(c1ccccc1)c1ccccc1`, for which the call in [2] and in test [8] was inactive. The Potency entry in test [10], in test [5] and in test [7] was “inactive” throughout.

As to `CC1C(=O)C[C@]2(C(C)C)C[C@H]12` (stereo not given in full), the Potency entry in [1], in test [9], in test [4], in test [5], in test [6] and in [7] was “inactive” in each case. In addition, the compound was called inactive in [2], in test [3] and in test [8].

Regarding `NCCCNCCCN`, the Potency in [9] is 49.7 µM (active). The result in test [2] and in test [8] was inactive. The Potency result in test [10], in test [5] and in [7] was “inactive” each time.

On to `C=CC(=O)OCC(C)O` (stereo not given), for which the Potency result in [1], in test [4], in test [5], in [6] and in test [7] was “inactive” throughout. The outcome in [2], in test [3] and in [8] was inactive.

For the compound `C=CC(=O)OCCCCO`, the Potency entry in test [1], in test [9], in test [4], in test [5] and in test [7] was “inactive” each time. In addition, in test [2], the call was inactive.

As to `Clc1ccc(C(OCCN2CCCCC2)c2ccccc2)cc1` (stereo not given), in test [2], the result was inactive. Further, the Potency entry in test [4], in test [5] and in test [7] was “inactive” throughout.

As to `c1cc2ccc3cccc4ccc(c1)c2c34`, the outcome in [2] and in test [8] was inactive. Besides, the Potency result in test [5] and in [6] was “inactive” throughout.

Turning to `COc1c(C(C)(C)C)cc([N+](=O)[O-])c(C)c1[N+](=O)[O-]`, the Potency entry in [1], in test [9], in test [4], in test [5], in [6] and in test [7] was “inactive” each time. For the same compound, the call in test [2] and in test [3] was inactive.

For the compound `Oc1ccc(Cl)c(Cl)c1Cl`, the Potency entry in test [9], in [4] and in test [7] was “inactive” in each case. Besides, the outcome in test [2], in [3] and in [8] was inactive. The Potency in test [6] is 50.3 µM (active).

Turning to `N#CCc1ccccc1`, the Potency entry in test [1], in test [9], in test [4], in [5], in test [6] and in test [7] was “inactive” throughout. In addition, the compound was called inactive in test [2] and in [8].

Consider `COC1=CC(=O)O[C@@H](CCc2ccccc2)C1`, for which the Potency entry in test [1], in test [9], in test [4], in [5], in [6] and in [7] was “inactive” in each case. Further, the call in [2] and in [8] was inactive.

`CC1(C)CCC(Cc2ccc(Cl)cc2)C1(O)Cn1cncn1` (stereo not given): the Potency result in test [1] and in test [4] was “inactive” in each case. In addition, the result in test [2] was inactive. In addition, the Potency in test [6] was 54.5 µM (active).

In the case of `Cc1ccc2ccccc2c1`, the Potency entry in [1], in test [9], in test [4], in test [5], in test [6] and in test [7] was “inactive” in each case. Besides, the call in test [2] and in test [8] was inactive.

`CO/N=C(/C(=O)OC)c1ccccc1COc1ccccc1C`: the compound was classed as inactive in test [2], in test [3] and in [8]. Moreover, the Potency entry in [4] and in [7] was “inactive” throughout. Further, the Potency in test [6] is 2.73 µM (active).

`O=S(=O)(O)C(F)(F)C(F)(F)C(F)(F)C(F)(F)F`: the compound was called inactive in [2] and in [8]. Moreover, the Potency result in [5] and in test [6] was “inactive” throughout.

Regarding `CC(=O)NC1CCSC1=O` (stereo not given), the Potency result in test [1], in [9], in test [4], in test [5], in [6] and in test [7] was “inactive” throughout. Further, the result in test [2] and in test [8] was inactive.
